# Test results reported in the supplement of paper PMC10849652.
# About 8,800 targets were measured; listed, in parts, are those with a hit and a random draw of the rest. About 0.5% of all pairs of compound and target were hits. Values without a mark were called inactive.
# Key:
# Experiment in all cases: log2 fold change, soluble protein after heating vs DMSO (PISA); higher = thermal stabilisation; K562 lysate, 10 uM; active = over 0.2 and 3.5 SD of the protein, either way, in both replicates (recomputed)
# alvocidib = compound: CN1CC[C@H](c2c(O)cc(O)c3c(=O)cc(-c4ccccc4Cl)oc23)[C@H](O)C1 [alvocidib]
# Method in brief: (§1)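 K562 pellets were dounce-homogenised in PBS pH 7.4 with 1 mM MgCl2, and the crude extract at 1 mg/mL protein was treated with 10 μM compound for 30 min. Aliquots were heated for 3 min across 48°C-58°C, pooled, and brought to 0.5% NP-40 at 4°C; soluble protein was the supernatant after 21,000xg for 90 min. Soluble protein was quantified by TMTpro 16plex LC-MS/MS with channel sums equalised, and reported as log2 fold change in thermal stability against DMSO controls, with values from duplicates.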
# Tubastatin A = compound: CN1CCc2c(c3ccccc3n2Cc2ccc(C(=O)NO)cc2)C1 [Tubastatin A]
# Method in brief: as §1
# [1] = compound: CNC(=O)C1=CC=CC=C1NC2=NC(=NC=C2Cl)NC3=C(C=C(C=C3)N4CCOCC4)OC
# Method in brief: as §1
# defactinib = compound: CNC(=O)c1ccc(Nc2ncc(C(F)(F)F)c(NCc3nccnc3N(C)S(C)(=O)=O)n2)cc1 [defactinib]
# Method in brief: as §1
# [2] = compound: CNc1nc(-c2ccc3c(N)n[nH]c3c2)cc(N2C[C@@H](C(=O)NC3CCCCC3)CC[C@H]2C)n1
# Method in brief: as §1
# encorafenib = compound: COC(=O)N[C@@H](C)CNc1nccc(-c2cn(C(C)C)nc2-c2cc(Cl)cc(NS(C)(=O)=O)c2F)n1 [encorafenib]
# Method in brief: as §1
# [3] = compound: COC(=O)[C@H](CCSC)NC(=O)C1=C(C=C(C=C1)NC[C@H](CS)N)C2=CC=CC=C2
# Method in brief: as §1
# alisertib = compound: COc1cc(Nc2ncc3c(n2)-c2ccc(Cl)cc2C(c2c(F)cccc2OC)=NC3)ccc1C(=O)O [alisertib]
# Method in brief: as §1
# [4] = compound: COc1cc2nc(-c3cc(F)ccc3O)nc(N[C@@H]3CNC[C@H]3C(C)(C)O)c2cc1OC
# Method in brief: as §1
# gefitinib = compound: COc1cc2ncnc(Nc3ccc(F)c(Cl)c3)c2cc1OCCCN1CCOCC1 [gefitinib]
# Method in brief: as §1
# lapatinib = compound: CS(=O)(=O)CCNCc1ccc(-c2ccc3ncnc(Nc4ccc(OCc5cccc(F)c5)c(Cl)c4)c3c2)o1 [lapatinib]
# Method in brief: as §1
# pictilisib = compound: CS(=O)(=O)N1CCN(Cc2cc3nc(-c4cccc5[nH]ncc45)nc(N4CCOCC4)c3s2)CC1 [pictilisib]
# Method in brief: as §1
# crizotinib = compound: C[C@@H](Oc1cc(-c2cnn(C3CCNCC3)c2)cnc1N)c1c(Cl)ccc(F)c1Cl [crizotinib]
# Method in brief: as §1
# [5] = compound: C[C@H](C1=CC=C(C=C1)C(=O)NC2=C3C=CNC3=NC=C2)N
# Method in brief: as §1
# duvelisib = compound: C[C@H](Nc1ncnc2nc[nH]c12)c1cc2cccc(Cl)c2c(=O)n1-c1ccccc1 [duvelisib]
# Method in brief: as §1
# gandotinib = compound: Cc1cc(Nc2cc(CN3CCOCC3)c3nc(C)c(Cc4ccc(Cl)cc4F)n3n2)n[nH]1 [gandotinib]
# Method in brief: as §1
# tozasertib = compound: Cc1cc(Nc2cc(N3CCN(C)CC3)nc(Sc3ccc(NC(=O)C4CC4)cc3)n2)n[nH]1 [tozasertib]
# Method in brief: as §1
# doramapimod = compound: Cc1ccc(-n2nc(C(C)(C)C)cc2NC(=O)Nc2ccc(OCCN3CCOCC3)c3ccccc23)cc1 [doramapimod]
# Method in brief: as §1
# bafetinib = compound: Cc1ccc(NC(=O)c2ccc(CN3CC[C@H](N(C)C)C3)c(C(F)(F)F)c2)cc1Nc1nccc(-c2cncnc2)n1 [bafetinib]
# Method in brief: as §1
# [6] = compound: Cc1cccc(CC(=O)N2CCc3c2ccc(-c2cn(C)c4ncnc(N)c24)c3F)n1
# Method in brief: as §1
# Chain of UniProt O60244 (O60244 whole entry, looked up): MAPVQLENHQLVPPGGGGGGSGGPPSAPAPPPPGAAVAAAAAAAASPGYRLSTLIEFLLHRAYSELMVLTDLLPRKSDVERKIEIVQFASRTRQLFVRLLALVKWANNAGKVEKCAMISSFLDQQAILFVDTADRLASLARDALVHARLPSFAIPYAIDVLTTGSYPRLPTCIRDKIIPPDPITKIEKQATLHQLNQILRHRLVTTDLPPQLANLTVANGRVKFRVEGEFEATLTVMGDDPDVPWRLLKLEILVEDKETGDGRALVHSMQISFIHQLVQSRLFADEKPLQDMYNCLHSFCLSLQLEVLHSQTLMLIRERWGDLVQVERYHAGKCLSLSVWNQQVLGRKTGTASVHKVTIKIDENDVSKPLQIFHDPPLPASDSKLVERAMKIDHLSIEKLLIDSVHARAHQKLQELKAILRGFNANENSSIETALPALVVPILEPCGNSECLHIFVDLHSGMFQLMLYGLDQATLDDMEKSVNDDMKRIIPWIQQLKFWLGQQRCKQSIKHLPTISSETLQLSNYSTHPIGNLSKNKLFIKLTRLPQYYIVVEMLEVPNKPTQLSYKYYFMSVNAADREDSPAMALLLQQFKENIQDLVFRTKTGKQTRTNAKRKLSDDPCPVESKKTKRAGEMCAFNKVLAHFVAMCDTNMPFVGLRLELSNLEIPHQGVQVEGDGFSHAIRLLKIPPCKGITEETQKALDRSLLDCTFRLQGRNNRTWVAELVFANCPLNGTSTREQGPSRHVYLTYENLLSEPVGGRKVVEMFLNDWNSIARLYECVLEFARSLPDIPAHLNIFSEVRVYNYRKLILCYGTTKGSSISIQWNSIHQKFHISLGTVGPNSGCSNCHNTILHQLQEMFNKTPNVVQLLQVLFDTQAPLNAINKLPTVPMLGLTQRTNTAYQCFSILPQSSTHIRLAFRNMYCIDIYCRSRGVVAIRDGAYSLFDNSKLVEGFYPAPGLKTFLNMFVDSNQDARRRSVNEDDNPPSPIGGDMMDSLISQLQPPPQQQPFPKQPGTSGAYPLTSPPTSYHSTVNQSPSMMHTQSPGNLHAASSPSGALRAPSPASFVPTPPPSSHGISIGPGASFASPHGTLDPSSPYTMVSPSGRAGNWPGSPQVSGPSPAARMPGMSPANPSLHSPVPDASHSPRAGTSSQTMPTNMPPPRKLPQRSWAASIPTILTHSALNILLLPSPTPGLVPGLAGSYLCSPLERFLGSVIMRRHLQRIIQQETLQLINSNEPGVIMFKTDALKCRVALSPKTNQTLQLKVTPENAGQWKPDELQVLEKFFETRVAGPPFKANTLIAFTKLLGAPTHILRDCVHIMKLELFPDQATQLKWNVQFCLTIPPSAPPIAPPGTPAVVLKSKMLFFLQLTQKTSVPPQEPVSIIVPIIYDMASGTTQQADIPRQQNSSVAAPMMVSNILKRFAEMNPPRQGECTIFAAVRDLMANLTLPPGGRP
# Chain of UniProt Q9Y6X9 (Q9Y6X9 whole entry, looked up): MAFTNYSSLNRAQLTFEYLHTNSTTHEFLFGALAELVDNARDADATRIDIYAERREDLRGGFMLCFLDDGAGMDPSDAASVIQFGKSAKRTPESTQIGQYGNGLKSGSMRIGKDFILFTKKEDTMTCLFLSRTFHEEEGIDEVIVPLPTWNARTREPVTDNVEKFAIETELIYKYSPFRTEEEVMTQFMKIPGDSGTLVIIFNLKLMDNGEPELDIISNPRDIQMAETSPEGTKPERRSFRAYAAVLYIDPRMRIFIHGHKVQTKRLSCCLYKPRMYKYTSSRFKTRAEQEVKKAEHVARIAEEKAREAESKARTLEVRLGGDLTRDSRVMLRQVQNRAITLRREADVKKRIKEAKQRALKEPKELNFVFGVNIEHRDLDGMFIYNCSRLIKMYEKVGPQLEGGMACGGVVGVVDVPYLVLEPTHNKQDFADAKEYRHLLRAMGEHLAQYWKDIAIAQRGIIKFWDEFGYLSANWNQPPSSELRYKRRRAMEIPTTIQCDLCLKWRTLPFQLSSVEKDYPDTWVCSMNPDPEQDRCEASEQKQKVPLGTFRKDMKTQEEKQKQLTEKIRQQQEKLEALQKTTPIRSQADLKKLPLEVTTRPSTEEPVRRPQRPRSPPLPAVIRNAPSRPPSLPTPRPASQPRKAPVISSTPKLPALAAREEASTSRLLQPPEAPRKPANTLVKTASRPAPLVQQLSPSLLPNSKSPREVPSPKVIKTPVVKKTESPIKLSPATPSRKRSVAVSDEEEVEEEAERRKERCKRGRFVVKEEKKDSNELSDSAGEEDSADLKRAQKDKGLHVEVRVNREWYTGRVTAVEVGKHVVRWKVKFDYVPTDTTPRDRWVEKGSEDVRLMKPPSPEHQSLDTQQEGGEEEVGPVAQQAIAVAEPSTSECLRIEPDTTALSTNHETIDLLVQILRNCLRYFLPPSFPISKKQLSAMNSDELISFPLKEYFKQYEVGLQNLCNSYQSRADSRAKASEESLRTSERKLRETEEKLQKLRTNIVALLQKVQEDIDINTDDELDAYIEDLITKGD
# Chain of UniProt Q13601 (Q13601 whole entry, looked up): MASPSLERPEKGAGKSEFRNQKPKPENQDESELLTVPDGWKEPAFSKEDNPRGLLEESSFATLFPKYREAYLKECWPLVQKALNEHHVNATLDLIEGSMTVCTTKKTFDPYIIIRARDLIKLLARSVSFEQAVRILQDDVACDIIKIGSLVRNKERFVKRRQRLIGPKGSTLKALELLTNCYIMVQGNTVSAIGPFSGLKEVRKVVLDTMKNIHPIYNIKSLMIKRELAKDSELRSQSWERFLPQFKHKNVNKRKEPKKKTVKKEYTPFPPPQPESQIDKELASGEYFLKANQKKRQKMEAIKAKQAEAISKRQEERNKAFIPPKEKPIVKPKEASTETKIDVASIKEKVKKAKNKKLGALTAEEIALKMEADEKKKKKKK
# Chain of UniProt P14174 (P14174 whole entry, looked up): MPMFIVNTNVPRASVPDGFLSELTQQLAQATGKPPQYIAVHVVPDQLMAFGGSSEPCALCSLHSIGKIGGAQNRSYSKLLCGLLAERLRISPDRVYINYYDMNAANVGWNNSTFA
# Chain of UniProt Q9NZL9 (Q9NZL9 whole entry, looked up): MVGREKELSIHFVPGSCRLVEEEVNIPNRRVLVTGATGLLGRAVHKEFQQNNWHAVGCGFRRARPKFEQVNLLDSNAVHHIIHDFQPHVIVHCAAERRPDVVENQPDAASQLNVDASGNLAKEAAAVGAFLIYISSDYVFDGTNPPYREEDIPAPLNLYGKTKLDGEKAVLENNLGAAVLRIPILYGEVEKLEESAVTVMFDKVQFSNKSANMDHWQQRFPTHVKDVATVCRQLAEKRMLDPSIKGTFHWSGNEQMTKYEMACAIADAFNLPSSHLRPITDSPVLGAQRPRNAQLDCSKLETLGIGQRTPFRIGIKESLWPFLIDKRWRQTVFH
# Chain of UniProt Q9NX58 (Q9NX58 whole entry, looked up): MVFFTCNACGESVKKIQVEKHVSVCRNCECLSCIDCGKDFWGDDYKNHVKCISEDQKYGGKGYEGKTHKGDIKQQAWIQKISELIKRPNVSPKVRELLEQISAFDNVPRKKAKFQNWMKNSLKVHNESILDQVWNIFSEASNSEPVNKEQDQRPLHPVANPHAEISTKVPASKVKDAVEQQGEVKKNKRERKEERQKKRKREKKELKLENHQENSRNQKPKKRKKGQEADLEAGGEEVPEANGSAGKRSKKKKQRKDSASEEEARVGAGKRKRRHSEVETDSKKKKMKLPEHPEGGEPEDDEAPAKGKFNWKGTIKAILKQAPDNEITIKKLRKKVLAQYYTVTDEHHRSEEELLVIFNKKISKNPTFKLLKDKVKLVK
# Chain of UniProt P27816 (P27816 whole entry, looked up): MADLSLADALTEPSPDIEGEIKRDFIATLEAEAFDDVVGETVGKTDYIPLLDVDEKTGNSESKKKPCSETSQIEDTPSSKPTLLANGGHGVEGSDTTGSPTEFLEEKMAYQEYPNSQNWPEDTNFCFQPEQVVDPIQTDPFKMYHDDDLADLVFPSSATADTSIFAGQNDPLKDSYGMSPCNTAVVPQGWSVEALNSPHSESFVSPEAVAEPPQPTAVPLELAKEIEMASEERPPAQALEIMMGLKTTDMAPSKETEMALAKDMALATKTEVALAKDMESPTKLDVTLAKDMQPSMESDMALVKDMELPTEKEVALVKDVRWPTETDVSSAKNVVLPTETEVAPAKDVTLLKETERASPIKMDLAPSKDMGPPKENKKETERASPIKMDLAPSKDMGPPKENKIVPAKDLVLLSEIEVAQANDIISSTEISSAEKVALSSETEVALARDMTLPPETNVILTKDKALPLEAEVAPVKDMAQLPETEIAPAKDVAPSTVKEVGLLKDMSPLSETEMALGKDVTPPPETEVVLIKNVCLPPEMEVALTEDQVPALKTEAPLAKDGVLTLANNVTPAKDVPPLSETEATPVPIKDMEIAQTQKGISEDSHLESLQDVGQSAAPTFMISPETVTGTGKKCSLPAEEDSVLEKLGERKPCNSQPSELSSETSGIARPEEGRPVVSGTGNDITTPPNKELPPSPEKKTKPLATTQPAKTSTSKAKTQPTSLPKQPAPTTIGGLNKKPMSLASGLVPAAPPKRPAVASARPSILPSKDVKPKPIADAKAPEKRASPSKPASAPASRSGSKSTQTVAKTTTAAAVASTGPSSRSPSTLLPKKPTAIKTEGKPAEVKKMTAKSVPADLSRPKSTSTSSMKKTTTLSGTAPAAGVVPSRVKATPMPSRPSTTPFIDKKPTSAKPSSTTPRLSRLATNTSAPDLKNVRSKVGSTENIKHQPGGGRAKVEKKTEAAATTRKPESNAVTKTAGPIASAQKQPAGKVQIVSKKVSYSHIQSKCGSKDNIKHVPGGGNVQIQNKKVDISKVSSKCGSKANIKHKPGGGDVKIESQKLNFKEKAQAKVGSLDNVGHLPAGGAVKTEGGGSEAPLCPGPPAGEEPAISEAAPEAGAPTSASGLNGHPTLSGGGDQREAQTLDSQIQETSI
Target,log2 fold change (alvocidib),log2 fold change (Tubastatin A),log2 fold change [1],log2 fold change (defactinib),log2 fold change [2],log2 fold change (encorafenib),log2 fold change [3],log2 fold change (alisertib),log2 fold change [4],log2 fold change (gefitinib),log2 fold change (lapatinib),log2 fold change (pictilisib),log2 fold change (crizotinib),log2 fold change [5],log2 fold change (duvelisib),log2 fold change (gandotinib),log2 fold change (tozasertib),log2 fold change (doramapimod),log2 fold change (bafetinib),log2 fold change [6]
MAP2K1 (UniProt Q02750),0.06,-0.011,0.066,0.013,0.028,-0.07,-0.063,-0.036,0.021,0.029,-0.065,-0.009,0.001,0.204,-0.021,-0.042,0.152,-0.002,-0.027,-0.047
LYAR (UniProt Q9NX58),0.072,0.018,0.006,0.014,-0.002,-0.005,0.021,0.005,-0.001,-0.043,0,0.025,0.005,0.269 (active),0.017,-0.119,-0.025,-0.017,-0.008,-0.099
MORF4L1 isoform 2 (UniProt Q9UBU8),-0.01,0.001,-0.001,-0.005,0.247 (active),-0.023,-0.021,0.045,0.044,0.008,0.024,0.023,0.025,-0.058,0.021,0.037,-0.019,-0.047,-0.01,0.006
MIF (UniProt P14174),-0.109,0.545 (active),0.103,-0.05,-0.145,-0.028,-0.013,0.005,-0.006,0.068,0.04,0.06,-0.022,-0.258 (active),0.022,0.11,-0.057,0.008,0.383,0.024
MORC2 (UniProt Q9Y6X9),0.018,-0.095,0,0.013,-0.012,0.02,0.025,0.001,-0.008,-0.02,0.016,0.015,-0.012,-0.049,0.04,-0.032,0.008,0.012,-0.032,0.043
MRPL10 isoform 2 (UniProt Q7Z7H8),0.024,-0.013,-0.035,0.023,0.074,0.031,0.183,0.028,-0.025,-0.019,-0.02,-0.041,-0.104,0.152,0.034,-0.037,-0.01,0.104,-0.059,-0.012
MAT2B (UniProt Q9NZL9),-0.028,0.063,-0.013,0.003,-0.01,-0.009,-0.006,0.032,0.016,-0.006,0.008,-0.028,0.007,0.063,-0.031,-0.02,0.019,-0.023,-0.007,0.005
MRPL12 (UniProt P52815),0.066,0.117,0.06,0.096,0.037,0.003,-0.079,0.115,-0.01,-0.153,0.094,-0.019,0.086,-0.1,0.011,0,0.077,-0.031,-0.073,0.035
MON2 isoform 5 (UniProt Q7Z3U7),0.003,-0.149,0.018,0.023,-0.014,0.034,-0.035,-0.004,0,0.005,-0.034,-0.027,-0.077,-0.042,0.003,-0.031,0.001,-0.011,-0.035,0.12
MBD2 (UniProt Q9UBB5),0.026,-0.06,0.001,0.022,0.083,0.013,-0.061,0.031,0.024,-0.016,-0.009,0.017,0.006,-0.035,0.02,-0.004,0.029,0.045,-0.006,-0.032
MPI (UniProt P34949),0.051,0.024,-0.02,-0.007,0.035,-0.01,0.477 (active),0.018,0.01,-0.014,0.02,-0.017,-0.029,0.174,0.007,-0.055,-0.043,0.032,0.013,-0.014
MRPL15 (UniProt Q9P015),-0.122,0.022,-0.014,-0.011,0.088,0.053,-0.013,0.006,-0.014,-0.027,-0.021,0.036,-0.045,-0.421 (active),-0.013,0.134,0,0.079,-0.063,0.241
MGAT5 (UniProt Q09328),0.056,-0.009,-0.011,-0.337 (active),-0.026,0.006,-0.095,0.025,0.054,-0.064,0.022,0.066,-0.051,0.098,0.018,-0.106,-0.037,0.023,0.079,-0.112
KRR1 (UniProt Q13601),0.028,-0.033,-0.054,0.01,-0.005,0.092,0.023,0.032,0.046,-0.014,-0.039,0.03,-0.228,0.05,-0.037,-0.097,-0.038,0.127,-0.039,0.002
MAP4 (UniProt P27816),-0.023,0.043,0.016,-0.02,0.037,-0.024,-0.031,-0.007,0.014,-0.02,-0.002,0.012,0.013,-0.032,-0.004,0.058,-0.014,-0.044,0.018,-0.007
MED14 (UniProt O60244),-0.017,-0.068,0.051,-0.008,0.015,0.012,0.003,-0.028,-0.018,0.001,-0.032,-0.006,-0.016,-0.058,-0.033,-0.016,0.046,-0.028,-0.036,0.037
